Reference: PubChem BioAssay (NCATS)
Inconclusive results are not listed. Active and inactive are the calls of the source. Unless noted, calls follow the shape of the dose curve; as a rule, active = well fitted curve in the direction sought with a large enough effect; inconclusive = small, poorly fitted or top-dose-only effect, or another doubt; inactive = no such curve, though single readings can be large; an effect the other way counts as inactive or inconclusive.

Assays:
[1] = Confirmatory qHTS for small molecule stabilizers of the endoplasmic reticulum resident proteome: Secreted ER Calcium Modulated Protein (SERCaMP) assay (AID 1508628); also: nearly all actives have a fitted effect of over 40% in size; also: potency is read from the fitted curve at half-maximal effect
In short: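 SH-SY5Y cells stably expressing GLuc-SERCaMP, treated 16 h with compound (primary 1.53, 7.67, 38.3 uM; confirmation 11 concentrations, up to 76.6 uM), then 100 nM thapsigargin for 4 h. Secreted Gaussia luciferase in medium read by coelenterazine luminescence.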

[2] = Cell Viability qHTS for small molecule stabilizers of the endoplasmic reticulum resident proteome (AID 1508629); conditions: cell viability counter-screen, 100 nM thapsigargin for final 4 h;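 also: human SH-SY5Y neuroblastoma cells carrying the GLuc-SERCaMP reporter; compound exposure about 46 h in total before the viability read; % is scaled to controls: 0 for no effect and ±100 for the full control effect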
[3] = target: Lysosomal acid glucosylceramidase (Homo sapiens) (UniProt P04062); test: Glucocerebrosidase-p2 (AID 348; in the data active = potency below about 10 µM; also: potency is read from the fitted curve at half-maximal effect); conditions: purified GBA, blue fluorogenic substrate, 40 min
In short: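 Compounds titrated from 0.6 nM upwards against 0.2 nM enzyme in pH 5.9 citric acid/KH2PO4, taurocholate, tween-20; blue fluorogenic substrate 80 uM, 40 min room temperature, stopped and read Ex 365/Em 440 for AC50.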

[4] = target: Cytochrome P450 1A2 (Homo sapiens) (UniProt P05177); test: p450-cyp1a2 (AID 410; calls by dose curve; also: potency is read from the fitted curve at half-maximal effect)
In short: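 Luminescent readout of luciferin formed from Luciferin-ME by human CYP1A2; data normalized against complete inhibition by 57 uM furafylline. Enzyme 20nM, substrate 100uM at Km, 100mM KPO4 buffer, 60 min reaction at room temperature.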

[5] = target: Glucocorticoid receptor (Homo sapiens) (UniProt P04150); test: GR-GFP Redistribution (AID 450;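 active = compounds whose dose series gives a full or clear partial fitted curve of increased nuclear translocation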; also: potency is read from the fitted curve at half-maximal effect); conditions: U2OS GR-GFP nuclear translocation, laser cytometry, 2 h
[6] = target: Glucocorticoid receptor (Homo sapiens) (UniProt P04150); test: GR-EFC Redistribution (AID 451; calls by dose curve; also: potency is read from the fitted curve at half-maximal effect); conditions: CHO-K1 GR-EFC translocation, beta-gal luminescence, 2 h
In short: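 CHO-K1 cells expressing nuclear EA and GR-ED fragments of b-gal; compounds titrated up to 46 uM final, 2 h at 37 C. GR nuclear translocation read as complemented b-gal luminescence after 1 h RT detection.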

[7] = target: Mitogen-activated protein kinase 10 (Mus musculus) (UniProt Q61831); test: JNK3 AlphaScreen Assay (AID 530; active = well fitted curve in either direction with a large enough effect, not every such curve was filed as active;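 also: kinase came from lysate of stimulated human HepG2 cells; signal reports phosphorylation of biotinylated GST-cJun 1-79 at Ser73 with 10 µM ATP; % is scaled to controls: 0 for no effect and ±100 for the full control effect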)
In short: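 Pre-activated (IL-1β/TNFα) JNK3 in HepG2 lysates phosphorylates biotin-GST-cJun(1-79), 10 uM ATP; anti-phospho-cJun(Ser73) AlphaScreen read at room temperature, pH 7.6 Tris buffer. Compounds pre-incubated 15 min as titrations.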

[8] = target: 3',5'-cyclic-AMP phosphodiesterase 4B (Homo sapiens) (UniProt Q07343); test: qHTS Assay for Inhibitors of PDE-IV (AID 607; active = well fitted activation curve with a large enough effect in the main read-out, with a control signal flat, not every such curve was filed as active; also: % of control where 0% means no effect)
In short: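 HEK293 ACTOne cells with CNG channel (1000/well), endogenous PDE4; membrane potential dye, compounds up to 22.9 uM final. Fluorescence Ex 535/Em 590; RO 20-1724 (100 uM final) as reference.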

[9] = target: Cytochrome P450 3A4 (Homo sapiens) (UniProt P08684); test: qHTS Assay for Activators of Cytochrome P450 3A4 (AID 885); also: nearly all actives have a fitted effect of over 65% in size
In short: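 Human CYP3A4 (20 nM) with Luciferin-PPXE at 25 uM (its KM) in 200 mM KPO4; 10 min compound preincubation, then NADPH regeneration and 60 min reaction at RT. Luciferin read by luminescence; normalized to 57 uM ketoconazole full inhibition.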

[10] = Counterscreen qHTS for small molecule stabilizers of the endoplasmic reticulum resident proteome: GLuc-NoTag assay (AID 1508627);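 also: SH-SY5Y cells given compound then 100 nM thapsigargin to empty ER calcium; 0% = thapsigargin alone and -100% = DMSO vehicle control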
In short: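 SH-SY5Y cells stably expressing constitutively secreted GLuc without SERCaMP tag, exposed to compound for 19 hr, then to 100 nM thapsigargin for 4 hr at 37C. Medium luciferase was read by coelenterazine luminescence without lysis.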

[11] = AP1 Signaling Pathway (AID 357; active = well fitted curve in either direction with a large enough effect, not every such curve was filed as active;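 also: ME-180 reporter cells stimulated with EGF at its EC50 level; % is scaled to controls: 0 for no effect and ±100 for the full control effect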); conditions: ME-180 AP-1-bla reporter, EGF-induced, beta-lactamase ratio, 5 h; at 7.69 µM (top of the series) unless noted
In short: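 First, ME-180 AP-1-bla cells were cultured overnight at 37 °C in low-serum Opti-MEM. Next, titrated compounds with EC50 EGF were incubated 5 hours. Finally, CCF4 was added for 2.5 hours and the 460/530 nm ratio recorded.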

[12] = NFAT Signaling Pathway (AID 444; active = well fitted curve in either direction with a large enough effect, not every such curve was filed as active;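 also: carbachol stimulus at about its EC50 of 1 µM final; % is scaled to controls: 0 for no effect and ±100 for the full control effect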); conditions: Jurkat NFAT-bla M1, carbachol, beta-lactamase ratio, 5 h; at 7.69 µM (top of the series) unless noted
In short: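 Jurkat cells with NFAT-driven β-lactamase reporter and co-expressed M1 receptor, stimulated with carbachol (final 1 uM, ~EC50), compound titration, 5 h at 37 °C. CCF4 loaded 1 h at RT; 460/530 nm ratio gave %activity and AC50.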

[13] = Stat Signaling Pathway (AID 446; active = well fitted curve in either direction with a large enough effect, not every such curve was filed as active); conditions: ME-180 SIE beta-lactamase reporter, IL-6 stimulated, 5 h; at 7.69 µM (top of the series) unless noted
In short: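 ME-180 cells carrying a SIE-driven beta-lactamase reporter are stimulated with 40 pM IL-6 for 5 h at 37C in the presence of compound. The 460/530 nm FRET substrate ratio is read after 2.5 h at RT. Data are normalised to 300 pM IL-6 and to 125 nM JAK inhibitor controls.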

[14] = target: Cytochrome P450 2C9 (Homo sapiens) (UniProt P11712); test: qHTS Assay for Inhibitors and Substrates of Cytochrome P450 2C9 (AID 883); also: potency is read from the fitted curve at half-maximal effect; nearly all actives have a fitted effect of over 60% in size
In short: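 Human CYP2C9 (10nM) with Luciferin-H at 100uM (its KM) in 25mM KPO4; compound preincubated 10 min at 37C, then NADPH regeneration for 60 min at 37C. Luciferin read by luminescence after detection reagent; normalized to 57uM sulphaphenazole as full inhibition.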

[15] = target: Cytochrome P450 3A4 (Homo sapiens) (UniProt P08684); test: qHTS Assay for Inhibitors and Substrates of Cytochrome P450 3A4 (AID 884); also: potency is read from the fitted curve at half-maximal effect; nearly all actives have a fitted effect of over 50% in size
In short: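 20 nM human CYP3A4 with 25 uM Luciferin-PPXE (at KM) in 200 mM KPO4, preincubated 10 min with compound; NADPH regeneration started a 60 min RT reaction. Luciferin detected by luminescence, normalized to 57 uM ketoconazole as full inhibition.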

[16] = target: Dual specificity protein kinase CLK4 (Homo sapiens) (UniProt Q9HAZ1); test: qHTS Assay for Inhibitors of CDC-like Kinase 4 (ADP-FP Assay) (AID 1795); also: % is scaled to controls: 0 for no effect and ±100 for the full control effect; nearly all actives have a fitted effect of over 60% in size
In short: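 Recombinant human Clk4 (6.25 nM) phosphorylated RS repeat peptide (100 uM) with 1 uM ATP in Tris pH 7.5/MgCl2/EGTA/DTT/Triton buffer for one hour. ADP was quantified by Transcreener competitive fluorescence polarization against an ADP calibration curve.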

[17] = target: Ubiquitin carboxyl-terminal hydrolase 1 (Homo sapiens) (UniProt O94782); test: Inhibitors of USP1/UAF1: Pilot qHTS (AID 504865);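 also: rhodamine fluorescence freed from ubiquitin-rhodamine substrate followed over time; top concentration of the series differs between compounds; % is scaled to controls: 0 for no effect and ±100 for the full control effect; nearly all actives have a fitted effect of over 35% in size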
In short: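 USP1/UAF1 complex (1nM) preincubated with compound 15 min at room temperature, then Ub-Rho substrate (150nM final) added. Fluorescence read kinetically at 480/540 nm, 6 reads every 60 seconds. Buffer: 50mM HEPES pH 7.8, 0.5mM EDTA, 0.1 mg/ml BSA, 1mM TCEP, 0.01% Tween-20.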

[18] = qHTS Assay for Lipid Storage Modulators (AID 1519; calls by dose curve); conditions: Drosophila S3 cells, BODIPY lipid droplet/cell ratio, laser cytometry, cells loaded with oleic acid
In short: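 Cells seeded at 5,000 per well were treated with compounds over a concentration series and loaded with oleic acid (400 uM, as added). Lipid droplet fluorescence (488 nm excitation, 500-530 nm channel) was read by laser-scanning cytometry and normalized to 20 uM Triacsin C.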

[19] = target: Dual specificity protein kinase CLK4 (Homo sapiens) (UniProt Q9HAZ1); test: qHTS Assay for Inhibitors of CDC-like Kinase 4 (Kinase-Glo Assay) (AID 1770); also: % is scaled to controls: 0 for no effect and ±100 for the full control effect; nearly all actives have a fitted effect of over 65% in size
In short: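 Recombinant human Clk4 (25 nM) phosphorylated RS repeat peptide (100 uM) with 1 uM ATP in Tris pH 7.5/MgCl2/EGTA/DTT/Triton buffer for 4.5 h at room temperature. Residual ATP was quantified by Kinase-Glo luciferase luminescence.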

[20] = target: Dual specificity protein kinase CLK4 (Homo sapiens) (UniProt Q9HAZ1); test: qHTS Assay for Inhibitors of CDC-like Kinase 4 (ADP-Glo Assay) (AID 1771); also: % is scaled to controls: 0 for no effect and ±100 for the full control effect; nearly all actives have a fitted effect of over 70% in size
In short: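 Luminescence from ADP-Glo reports ADP produced by 25 nM Clk4 acting on 100 uM RS repeat peptide with 1 uM ATP over 1 hr at room temperature; residual ATP is depleted before ADP is converted to ATP for detection.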

[21] = target: Cytochrome P450 2C19 (Homo sapiens) (UniProt P33261); test: qHTS Assay for Inhibitors and Substrates of Cytochrome P450 2C19 (AID 899); also: potency is read from the fitted curve at half-maximal effect; nearly all actives have a fitted effect of over 60% in size
In short: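 5 nM human CYP2C19 with 10uM Luciferin-H EGE (at KM) in 50mM KPO4, compound preincubated 10 min at 37C, then NADPH regeneration for 60 min at 37C. Luciferin read by luminescence after detection reagent; normalized to 57uM ketoconazole as full inhibition.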

Chain of Glucocorticoid receptor (Homo sapiens) (P04150 whole entry, looked up, the tested form may be a part): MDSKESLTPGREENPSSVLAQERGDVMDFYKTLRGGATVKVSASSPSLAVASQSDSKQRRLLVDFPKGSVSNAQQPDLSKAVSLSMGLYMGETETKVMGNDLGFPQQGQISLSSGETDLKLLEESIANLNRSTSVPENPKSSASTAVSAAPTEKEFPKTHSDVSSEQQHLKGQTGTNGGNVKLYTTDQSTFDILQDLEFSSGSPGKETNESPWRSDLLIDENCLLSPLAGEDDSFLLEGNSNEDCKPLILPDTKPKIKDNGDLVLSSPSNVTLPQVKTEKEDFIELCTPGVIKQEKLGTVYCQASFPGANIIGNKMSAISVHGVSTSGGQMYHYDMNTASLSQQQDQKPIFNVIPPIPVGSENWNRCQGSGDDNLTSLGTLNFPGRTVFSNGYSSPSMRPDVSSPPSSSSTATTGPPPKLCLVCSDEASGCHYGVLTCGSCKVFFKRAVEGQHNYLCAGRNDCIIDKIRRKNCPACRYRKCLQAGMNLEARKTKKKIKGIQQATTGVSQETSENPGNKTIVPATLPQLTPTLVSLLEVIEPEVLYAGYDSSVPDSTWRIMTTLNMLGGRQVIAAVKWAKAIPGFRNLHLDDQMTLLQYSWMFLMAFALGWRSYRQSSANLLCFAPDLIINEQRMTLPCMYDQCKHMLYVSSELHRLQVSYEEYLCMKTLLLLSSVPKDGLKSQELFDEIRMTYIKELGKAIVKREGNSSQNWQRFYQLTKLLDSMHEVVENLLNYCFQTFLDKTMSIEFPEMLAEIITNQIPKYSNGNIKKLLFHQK
Chain of Cytochrome P450 1A2 (Homo sapiens) (P05177 whole entry, looked up): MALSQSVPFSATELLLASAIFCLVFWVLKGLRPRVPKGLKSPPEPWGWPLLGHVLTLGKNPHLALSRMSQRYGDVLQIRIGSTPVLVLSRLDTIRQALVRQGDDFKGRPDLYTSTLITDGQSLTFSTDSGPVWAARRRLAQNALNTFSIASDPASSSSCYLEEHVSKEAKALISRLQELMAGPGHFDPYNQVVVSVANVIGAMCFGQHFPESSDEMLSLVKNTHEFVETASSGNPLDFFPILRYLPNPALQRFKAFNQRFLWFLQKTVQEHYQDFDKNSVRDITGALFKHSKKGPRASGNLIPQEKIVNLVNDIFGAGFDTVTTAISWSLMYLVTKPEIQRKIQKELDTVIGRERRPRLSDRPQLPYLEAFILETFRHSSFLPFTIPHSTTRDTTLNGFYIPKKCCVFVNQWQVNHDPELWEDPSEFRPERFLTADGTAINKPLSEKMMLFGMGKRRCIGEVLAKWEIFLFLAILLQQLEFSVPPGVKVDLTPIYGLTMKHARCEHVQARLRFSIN
Chain of Dual specificity protein kinase CLK4 (Homo sapiens) (Q9HAZ1 whole entry, looked up): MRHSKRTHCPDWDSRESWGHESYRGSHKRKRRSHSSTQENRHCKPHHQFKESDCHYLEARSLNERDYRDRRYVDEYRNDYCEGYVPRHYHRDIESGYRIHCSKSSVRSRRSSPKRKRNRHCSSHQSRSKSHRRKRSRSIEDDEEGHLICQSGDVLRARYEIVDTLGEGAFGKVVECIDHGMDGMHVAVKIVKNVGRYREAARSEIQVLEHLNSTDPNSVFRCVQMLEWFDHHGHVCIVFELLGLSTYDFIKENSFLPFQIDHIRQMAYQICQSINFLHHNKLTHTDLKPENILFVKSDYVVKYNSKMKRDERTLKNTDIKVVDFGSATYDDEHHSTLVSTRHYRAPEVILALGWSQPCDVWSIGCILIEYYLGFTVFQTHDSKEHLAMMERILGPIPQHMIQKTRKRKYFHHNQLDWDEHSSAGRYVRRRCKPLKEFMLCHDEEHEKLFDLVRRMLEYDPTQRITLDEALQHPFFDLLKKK
Chain of Lysosomal acid glucosylceramidase (Homo sapiens) (P04062 whole entry, looked up): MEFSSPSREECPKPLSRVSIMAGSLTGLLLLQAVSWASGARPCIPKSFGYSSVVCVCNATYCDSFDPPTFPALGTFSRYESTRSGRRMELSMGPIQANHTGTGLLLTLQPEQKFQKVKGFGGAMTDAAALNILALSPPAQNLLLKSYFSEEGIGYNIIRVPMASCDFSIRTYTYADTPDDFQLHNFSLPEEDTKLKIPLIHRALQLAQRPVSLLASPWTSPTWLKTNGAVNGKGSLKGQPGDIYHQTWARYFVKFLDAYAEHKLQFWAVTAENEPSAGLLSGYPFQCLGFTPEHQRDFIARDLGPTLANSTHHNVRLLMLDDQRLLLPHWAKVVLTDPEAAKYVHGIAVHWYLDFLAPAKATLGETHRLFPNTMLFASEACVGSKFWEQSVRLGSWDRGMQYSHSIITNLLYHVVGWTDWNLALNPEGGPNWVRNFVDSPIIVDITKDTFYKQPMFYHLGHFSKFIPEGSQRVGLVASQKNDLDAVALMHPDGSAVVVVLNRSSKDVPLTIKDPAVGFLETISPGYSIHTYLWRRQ
Chain of 3',5'-cyclic-AMP phosphodiesterase 4B (Homo sapiens) (Q07343 whole entry, looked up): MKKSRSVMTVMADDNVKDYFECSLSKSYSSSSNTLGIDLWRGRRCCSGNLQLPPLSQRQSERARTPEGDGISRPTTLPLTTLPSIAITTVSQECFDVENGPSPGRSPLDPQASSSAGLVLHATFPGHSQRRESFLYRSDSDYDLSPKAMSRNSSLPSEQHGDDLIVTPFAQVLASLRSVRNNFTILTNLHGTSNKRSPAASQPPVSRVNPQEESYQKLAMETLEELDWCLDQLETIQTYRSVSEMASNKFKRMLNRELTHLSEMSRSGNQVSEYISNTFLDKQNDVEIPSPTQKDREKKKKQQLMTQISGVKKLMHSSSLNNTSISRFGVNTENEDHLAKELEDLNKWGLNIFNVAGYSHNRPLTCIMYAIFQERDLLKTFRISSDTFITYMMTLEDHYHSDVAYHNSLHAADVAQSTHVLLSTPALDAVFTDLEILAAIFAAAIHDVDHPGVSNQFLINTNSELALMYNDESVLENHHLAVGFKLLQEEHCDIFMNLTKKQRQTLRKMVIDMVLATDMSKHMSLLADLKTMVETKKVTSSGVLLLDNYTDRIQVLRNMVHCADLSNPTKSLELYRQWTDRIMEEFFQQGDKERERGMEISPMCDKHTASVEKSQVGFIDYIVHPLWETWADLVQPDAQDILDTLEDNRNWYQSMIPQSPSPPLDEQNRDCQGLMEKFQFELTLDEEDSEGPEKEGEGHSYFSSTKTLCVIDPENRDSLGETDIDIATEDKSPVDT
Chain of Cytochrome P450 3A4 (Homo sapiens) (P08684 whole entry, looked up): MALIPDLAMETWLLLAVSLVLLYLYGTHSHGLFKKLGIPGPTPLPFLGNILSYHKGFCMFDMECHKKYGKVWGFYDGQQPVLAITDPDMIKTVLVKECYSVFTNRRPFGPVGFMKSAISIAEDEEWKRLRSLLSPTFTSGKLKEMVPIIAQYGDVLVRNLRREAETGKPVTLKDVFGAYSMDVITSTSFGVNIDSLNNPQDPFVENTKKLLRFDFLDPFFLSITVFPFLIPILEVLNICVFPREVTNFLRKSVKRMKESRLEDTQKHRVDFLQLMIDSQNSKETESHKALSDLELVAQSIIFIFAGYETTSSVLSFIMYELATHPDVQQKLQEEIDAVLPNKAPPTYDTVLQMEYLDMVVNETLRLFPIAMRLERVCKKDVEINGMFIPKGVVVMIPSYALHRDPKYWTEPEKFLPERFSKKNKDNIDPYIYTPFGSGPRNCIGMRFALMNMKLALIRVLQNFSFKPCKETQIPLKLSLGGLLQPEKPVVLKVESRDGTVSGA
Chain of Ubiquitin carboxyl-terminal hydrolase 1 (Homo sapiens) (O94782 whole entry, looked up): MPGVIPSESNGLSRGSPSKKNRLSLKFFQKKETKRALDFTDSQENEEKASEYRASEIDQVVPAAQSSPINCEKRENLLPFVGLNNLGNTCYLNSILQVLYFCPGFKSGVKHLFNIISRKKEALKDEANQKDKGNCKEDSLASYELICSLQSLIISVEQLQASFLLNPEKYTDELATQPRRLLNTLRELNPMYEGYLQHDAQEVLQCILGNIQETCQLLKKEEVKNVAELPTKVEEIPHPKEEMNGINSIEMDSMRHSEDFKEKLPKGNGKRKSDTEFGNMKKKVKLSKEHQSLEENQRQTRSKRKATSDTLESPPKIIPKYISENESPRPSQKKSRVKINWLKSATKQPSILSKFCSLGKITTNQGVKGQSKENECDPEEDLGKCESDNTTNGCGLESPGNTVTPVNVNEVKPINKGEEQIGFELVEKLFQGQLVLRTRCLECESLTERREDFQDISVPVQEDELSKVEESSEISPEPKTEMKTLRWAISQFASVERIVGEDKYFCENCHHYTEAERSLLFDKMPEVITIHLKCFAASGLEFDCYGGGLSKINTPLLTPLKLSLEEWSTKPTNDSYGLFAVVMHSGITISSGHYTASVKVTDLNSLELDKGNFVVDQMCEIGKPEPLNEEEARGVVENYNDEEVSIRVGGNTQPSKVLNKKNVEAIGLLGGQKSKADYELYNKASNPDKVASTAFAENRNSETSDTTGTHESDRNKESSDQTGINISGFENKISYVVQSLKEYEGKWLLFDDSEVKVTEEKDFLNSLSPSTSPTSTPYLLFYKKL
Chain of Cytochrome P450 2C9 (Homo sapiens) (P11712 whole entry, looked up): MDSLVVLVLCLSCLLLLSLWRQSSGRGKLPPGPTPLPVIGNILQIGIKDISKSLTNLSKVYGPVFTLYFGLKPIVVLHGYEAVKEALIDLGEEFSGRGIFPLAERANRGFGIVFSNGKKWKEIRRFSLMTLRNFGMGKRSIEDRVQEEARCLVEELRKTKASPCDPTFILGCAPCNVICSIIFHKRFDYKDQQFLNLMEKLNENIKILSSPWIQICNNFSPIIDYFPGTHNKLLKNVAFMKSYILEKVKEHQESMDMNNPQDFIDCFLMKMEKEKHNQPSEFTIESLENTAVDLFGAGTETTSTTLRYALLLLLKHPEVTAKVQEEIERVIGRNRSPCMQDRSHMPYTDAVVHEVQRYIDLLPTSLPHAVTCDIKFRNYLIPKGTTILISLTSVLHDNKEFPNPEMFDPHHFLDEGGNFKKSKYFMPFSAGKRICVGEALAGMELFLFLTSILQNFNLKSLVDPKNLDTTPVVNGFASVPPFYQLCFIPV

C=C1CCC[C@]2(C)C[C@H]3OC(=O)[C@H](CNCCc4ccccc4OC)C3CC12 (some centres undefined)
inactive: Potency [1] | max response [2] -12.1%

COCCn1c(=O)c(-c2ccc(OC)cc2)nc2cnc(N3CCNCC3)nc21
inactive: Potency [3] > 11.4 µM | Potency [5] > 9.22 µM | Potency [6] > 46 µM | outcome [7] | Potency [8] | Potency [9] | Potency [10] | Potency [1]
active: Potency [4] 6.31 µM

COc1ccc(CNc2ncnc3ccc(-c4ccccc4OC)cc23)c(OC)c1
inactive: Potency [3] > 11.4 µM | activity change, negative = inhibition [11] -4.21% | activity change, negative = inhibition [12] -17.9% | activity, negative = inhibition [13] -2.99% | Potency [5] > 46 µM | Potency [6] > 46 µM | outcome [7] | Potency [9] | Potency [16] | Potency [17] | Potency [10]
active: Potency [4] 3.16 µM | Potency [14] 0.398 µM | Potency [15] 2 µM | Potency [1] 22.4 µM

COc1ccc(Oc2ncc3nc(-c4ccccc4)c(=O)n(C4CC4)c3n2)cc1
inactive: Potency [3] > 11.4 µM | activity change, negative = inhibition [11] -15.8% | activity change, negative = inhibition [12] 5.68% | activity, negative = inhibition [13] -1.16% | Potency [5] > 9.22 µM | Potency [6] > 46 µM | outcome [7] | Potency [8] | Potency [10] | max response [2] 12.6%

CCC(C)C(N)C(=O)NC(CC(N)=O)C(=O)NC(CC(C)C)C(=O)NC(CCCCN)C(=O)NC(C)C(=O)NC(CC(C)C)C(=O)NC(C)C(=O)NC(C)C(=O)NC(CC(C)C)C(=O)NC(C)C(=O)NC(CCCCN)C(=O)NC(CCCCN)C(=O)NC(C(=O)NC(CC(C)C)C(N)=O)C(C)CC (centres undefined)
inactive: Potency [1] | max response [2] 16.1%

Cn1c(=O)c(CCc2ccccc2)nc2cnc(OCc3ccccc3)nc21
inactive: activity change, negative = inhibition [11] -26% | activity change, negative = inhibition [12] -3.3% | activity, negative = inhibition [13] -13% | Potency [5] > 9.22 µM | Potency [6] > 46 µM | outcome [7] | Potency [8] | activity change, negative = inhibition ([18]; at 57.5 µM (top of the series)) 2.86% | Potency [19] | Potency [20] | Potency [16] | Potency [17] | Potency [10] | max response [2] -14.7%
15.4%: max response ([18]; measured here: lipid channel max response)
13.9%: max response ([18]; measured here: cell count channel max response)

COCCn1c(=O)c(CCc2ccccc2)nc2cnc(OC)nc21
active: Potency [4] 10 µM | Potency [21] 0.794 µM
inactive: Potency [3] > 11.4 µM | activity change, negative = inhibition [11] -6.75% | activity change, negative = inhibition [12] -10.3% | activity, negative = inhibition [13] -4.28% | Potency [6] > 46 µM | outcome [7] | Potency [9] | Potency [10]
